Assay results from PubChem BioAssay AID504773 (Broad Institute, 2011).
Entries with a potency or affinity are not part of this list. Calls of active or inactive are those of the source.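 Rule for the calls: active = polarization signal falls with dose and the fitted half-maximal concentration is at or below ten times the sample's top valid dose; inconclusive = flat curve at 30 to 70% inhibition, or poor fit; inactive = signal rises, flat within 30%, or potency beyond limit.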

target: Golgi-associated PDZ and coiled-coil motif-containing protein (Homo sapiens) (UniProt Q9HD26); assay: potency against CAL PDZ-peptide interaction – biochemical, fluorescence polarization, Cerulean-tagged CAL PDZ, cherry-picks, dose response (AID 504773); details: CAL PDZ-peptide binding, 1 h; series mostly up to 50 µM

outcome, inactive:
CS(=O)(=O)c1ccc2nc(NC(=O)CN3C(=O)C4CC=CCC4C3=O)sc2c1 (configuration not stated)
CCC(=O)Nc1ccc(S(=O)(=O)NCc2ccco2)cc1
CCCCNC(=O)c1ccc(-n2c(=S)[nH]c3ccccc3c2=O)cc1
Cc1cccc(C)c1NC(=S)NC(=O)c1ccc(Br)o1
CCOC(=O)C1CCN(C(=O)C2CC(=O)N(c3ccc4c(c3)OCCO4)C2)CC1 (configuration not stated)
COc1ccc(/C=N/N2CCN(c3ccccc3OC)CC2)cc1Br
CC(=O)N1CCN(c2ccc(NC(=O)c3cccc(Cl)c3Cl)cc2)CC1
Cc1ccc(C)c(N(CC(=O)NC(C)(C)C)C(=O)CCC(=O)Nc2nccs2)c1
C=CCOc1ccc2ccccc2c1CNn1cn[nH]c1=S
O=C(NC(Cc1c[nH]c2ccccc12)C(=O)O)/C(=C/c1ccc(F)cc1)NC(=O)c1ccccc1 (configuration not stated)
COc1ccc2ccn(S(=O)(=O)c3ccccc3)c2c1
COc1cc(C(=O)NC(C)CCc2ccccc2)cc(OC)c1OC (configuration not stated)
Cc1cc(/C=C2\SC(=O)N(C)C2=O)c(C)n1-c1ccc(O)cc1
COCCCNC(=O)c1c[nH]c2ccc(S(=O)(=O)N3CCC(C)CC3)cc2c1=O
Cc1ccc(S(=O)(=O)N2CCN(C(=O)c3ccccn3)CC2)cc1
O=[N+]([O-])c1ccc(N/N=C/c2cccnc2)cc1
O=C(COC(=O)c1cccnc1Cl)Nc1ccc2c(c1)OCO2
Cc1cc(C(=O)Nc2ccccc2Cl)c2ccccc2n1
C=CCOc1c(Cl)cc(CNn2cn[nH]c2=S)cc1OC
CN=c1scc(C)n1/N=C/c1cc(Br)c(O)c(Br)c1
Cc1ccc(-c2nc3ccccc3c(=O)o2)cc1
O=C(O)c1[nH]c2ccccc2c1C(c1ccccc1)c1c(C(=O)O)[nH]c2ccccc12
C/C(=N/N1CCN(c2ccccn2)CC1)c1ccc([N+](=O)[O-])cc1
CS(=O)(=O)N1CCN(C(=O)c2ccc3c(c2)OCCO3)CC1
COCC(=O)Nc1ccc2nc3n(c(=O)c2c1)CCCCC3
Cc1cc(C)c(OCC(=O)OC(C)C(=O)NC2CC2)c(C)c1 (configuration not stated)
O=C(COc1ccccc1)N1CCCCCCC1
COc1ccc(CN2CCCC(N3CCN(c4cccc(Cl)c4)CC3)C2)cc1OC (configuration not stated)
Cc1ccc(NC(=O)CN(C)CC(=O)Nc2cccc(F)c2)cc1S(=O)(=O)N1CCCCCC1
CCCC(=O)OCC(=O)Nc1ccccc1C#N
O=C(CN1C(=O)NC2(CCCC2)C1=O)Nc1ccc(F)c(F)c1F
Cc1cc(C)c(S(=O)(=O)NCc2ccc3c(c2)OCO3)c(C)c1
O=C(Nc1ccc(Cl)cc1)c1ccc(CN2CCc3ccccc3C2)cc1
CC1Cc2ccccc2N1C(=O)CNc1ccccc1N1CCCCC1 (configuration not stated)
CC1CCN(C(=O)COC(=O)c2cccs2)CC1
O=C(c1cccs1)N1CCN(C(=O)N2CCOCC2)CC1
O=C(NCc1cccnc1)/C(=C/c1ccc(-c2cccc(C(F)(F)F)c2)o1)NC(=O)c1ccccc1
